# Laboratory results published in PubChem BioAssay (NCI).
# About 83,000 compounds went through this panel and 20% of them were active in at least one assay; those are over-represented in the sample as a whole.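 Cell lines were cultured in 96-well plates, exposed to a single compound concentration, and assessed for percent growth 48 hours later.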 A number with no mark means an inactive call. Activity calls are given as the source filed them. How the source made its calls: active means growth percent below 10; inactive means the rest.
# Columns and labels:
# Test in all cases: NCI-60 one-dose screen, 48 h (100 = growth as untreated, 0 = no growth, -100 = all killed)
# Details in all cases: 10 µM unless noted
# NCI-H23 lung = system: NCI-H23 lung
# NCI-H226 lung = system: NCI-H226 lung
# NCI-H322M lung = system: NCI-H322M lung
# HOP-62 NSCLC = system: HOP-62 NSCLC
# NCI-H460 lung = system: NCI-H460 lung
# HOP-92 NSCLC = system: HOP-92 NSCLC
# NCI-H522 lung = system: NCI-H522 lung
# A549/ATCC NSCLC = system: A549/ATCC NSCLC
# 786-0 renal = system: 786-0 renal
# COLO 205 colon = system: COLO 205 colon
# DU-145 prostate = system: DU-145 prostate
# K-562 leukemia = system: K-562 leukemia
# MALME-3M melanoma = system: MALME-3M melanoma
# MDA-MB-231 breast = system: MDA-MB-231 breast
# RXF 393 renal = system: RXF 393 renal
# SF-268 CNS = system: SF-268 CNS
# SF-295 CNS = system: SF-295 CNS
# SF-539 CNS = system: SF-539 CNS
# M14 melanoma = system: M14 melanoma
# UACC-257 melanoma = system: UACC-257 melanoma
Structure (SMILES),growth (NCI-H23 lung) [%],growth (NCI-H226 lung) [%],growth (NCI-H322M lung) [%],growth (HOP-62 NSCLC),growth (NCI-H460 lung),growth (HOP-92 NSCLC),growth (NCI-H522 lung),growth (A549/ATCC NSCLC),growth (786-0 renal),growth (COLO 205 colon),growth (DU-145 prostate),growth (K-562 leukemia),growth (MALME-3M melanoma),growth (MDA-MB-231 breast),growth (RXF 393 renal),growth (SF-268 CNS) [%],growth (SF-295 CNS),growth (SF-539 CNS),growth (M14 melanoma),growth (UACC-257 melanoma) [%]
COc1cccc(-c2nn(-c3ccccc3)cc2-c2ccnc(NCCNS(=O)(=O)c3ccc(C(F)(F)F)cc3)c2)c1,17.1,34.8,45.1,35.6%,11.4%,-10.9% (active),1.9% (active),14.2%,3.75% (active),-73.5% (active),46.6%,3.79% (active),-17.9% (active),6.28% (active),-22.2% (active),36,3.05% (active),2.91% (active),13.6%,–
Cn1c2ccccc2c2c3c(c4c5cccnc5[nH]c4c21)C(=O)N(O)C3=O,15.1,74.3,62.6,15.3%,14.7%,78.9%,47.6%,62.3%,36.6%,22.4%,26.5%,29.8%,58.2%,68.8%,59.5%,38.2,37.6%,16.6%,20.5%,–
O=S(=O)(NCCNc1cc(-c2cn(-c3ccccc3)nc2-c2cccc(O)c2)ccn1)c1ccc(C(F)(F)F)cc1,41.8,57.8,75.3,-60% (active),42.3%,38.4%,55.7%,41.6%,35.8%,-21.4% (active),71.8%,7.03% (active),60.2%,5.29% (active),40.5%,50,38.6%,60.1%,32.1%,–
CSc1ccc(N(C)c2nc(C)nc3c2CCC3)cc1,16.7,55.5,57.4,2.72% (active),6.41% (active),-17% (active),-26.7% (active),6.42% (active),14.4%,-64.9% (active),9.33% (active),5.51% (active),92.8%,10%,44.7%,26.9,14.3%,-16.1% (active),5.22% (active),–
Cc1ccc(N(CC(=O)Nc2ccc(S(=O)(=O)NC3CCN(C)CC3)cc2)S(=O)(=O)c2ccc(Cl)cc2)cc1,90.7,87.7,88.9,96.2%,8.12% (active),69.6%,90.4%,69.2%,87.4%,-47.6% (active),71.9%,19.5%,-47.5% (active),53.6%,36.4%,68.7,101%,85.4%,63%,–
Cc1ccc(N(CC(=O)Nc2ccc(S(=O)(=O)N3CCC(N4CCCC4)CC3)cc2)S(=O)(=O)c2ccc(Cl)cc2)cc1,77.6,64.7,22.5,67.6%,-58.5% (active),50.9%,44.2%,20.2%,-70.5% (active),-60.5% (active),9.76% (active),-44.9% (active),-81.2% (active),-42.9% (active),-70.8% (active),34.8,-64.5% (active),-89.7% (active),-68.8% (active),–
COc1ccc(C2=NN(c3nc(-c4ccc(OC)cc4)c(C#N)c(=O)n3C)C(=O)CC2)cc1,99.8,86.1,91.9,105%,103%,77.9%,94.1%,104%,109%,109%,115%,101%,81.6%,83.5%,97.5%,100,93.6%,93.6%,95.4%,–
CCc1ccc(-c2ccc(Nc3ccccc3)nn2)cc1S(N)(=O)=O,86,86.8,107,92.9%,51.2%,80.2%,71.5%,80.5%,94.3%,94.8%,77.1%,12.5%,71.4%,69.3%,77.3%,78.6,–,84.3%,67.1%,83.7
